# Measurements published in PubChem BioAssay (Tox21).
# Results filed as inconclusive are left out. Where a call stands in place of a potency, no number is given. Active and inactive are the calls of the source. Unless noted, calls follow the shape of the dose curve; as a rule, active = well fitted curve in the direction sought with a large enough effect in the repeat runs; inconclusive = weak or mixed curves; inactive = no such curve, though single readings can be large; an effect the other way counts as inactive or inconclusive.
# Tests used:
# [1] = biological target: Aryl hydrocarbon receptor (Homo sapiens) (UniProt P35869); experiment: qHTS assay to identify small molecule that activate the aryl hydrocarbon receptor (AhR) signaling pathway (AID 743085); also: nearly all actives have a fitted effect of over 15% in size; also: potency is read from the fitted curve at half-maximal effect;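 as to activation: HG2L7.5c1 human HepG2 liver cells with stably integrated DRE-driven firefly reporter; series mostly up to about 70 µM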
# Procedure, shortened: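 Luminescence (ONE-Glo) from a dioxin-responsive-element luciferase reporter in HG2L7.5c1 HepG2 cells after 24 hr compound exposure at 37C; viability measured by CellTiter-Fluor fluorescence beforehand.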
# [2] = biological target: Peroxisome proliferator-activated receptor gamma (Homo sapiens) (UniProt P37231); experiment: qHTS assay to identify small molecule agonists of the peroxisome proliferator-activated receptor gamma (PPARg) signaling pathway (AID 743094; active = well fitted activation curve with a large enough effect in the signal ratio in the repeat runs, not every such curve was filed as active; the % refers to the signal ratio)
# Procedure, shortened: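 Agonism was assessed in a beta-lactamase reporter system, HEK293H cells with a stably integrated UAS-bla construct under PPARg control; the 17 h treatment at 37C preceded a 1 h room-temperature FRET substrate read.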
# [3] = qHTS assay to identify small molecule antagonists of the peroxisome proliferator-activated receptor gamma (PPARg) signaling pathway - cell viability counter screen (AID 743194); also: nearly all actives have a fitted effect of over 55% in size; also: potency is read from the fitted curve at half-maximal effect
# Procedure, shortened: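 PPARg-UAS-bla HEK293H cells were plated, rested 5 h at 37 C, then treated with compounds plus rosiglitazone (50 nM final) for 17 h at 37 C; viability was then read by CellTiter-Glo luminescence after 30 min at room temperature.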
# [4] = qHTS assay for small molecule activators of the heat shock response signaling pathway (AID 743210; active = well fitted activation curve with a large enough effect in the signal ratio in the repeat runs, with a control signal flat, not every such curve was filed as active; the % refers to the signal ratio; also: potency is read from the fitted curve at half-maximal effect; as to activation: series mostly up to about 63 µM)
# Procedure, shortened: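 Heat shock element–beta-lactamase HeLa reporter cells; qHTS with compounds for 5 h at 37 C; detection by FRET substrate fluorescence after 2.5 h at RT.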
# [5] = qHTS assay for small molecule agonists of the antioxidant response element (ARE) signaling pathway (AID 743202; active = well fitted activation curve with a large enough effect in the signal ratio in the repeat runs, not every such curve was filed as active; the % refers to the signal ratio; also: potency is read from the fitted curve at half-maximal effect)
# Procedure, shortened: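 Following a 16 h, 37 C exposure of reporter HepG2 cells (ARE-driven beta-lactamase, 2,000 cells/well) to compounds, FRET substrate was applied for 2 h at room temperature and fluorescence intensity recorded.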
# [6] = qHTS assay for small molecule agonists of the antioxidant response element (ARE) signaling pathway - cell viability counter screen (AID 743203; calls by dose curve; also: nearly all actives have a fitted effect of over 55% in size; also: potency is read from the fitted curve at half-maximal effect)
# Procedure, shortened: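 ATP content via CellTiter-Glo luminescence served as the viability measure. Cells: ARE-bla HepG2, 2,000 per well. Exposure: 16 hrs, 37C/5% CO2.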
# [7] = qHTS assay for small molecule activators of the heat shock response signaling pathway - cell viability counter screen (AID 743209); also: nearly all actives have a fitted effect of over 50% in size; also: potency is read from the fitted curve at half-maximal effect
# Procedure, shortened: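 Compounds dissolved in DMSO were added to overnight-plated HSE-bla HeLa cells and left 5 h at 37 C. Cell viability was quantified by luminescence using CellTiter-Glo.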
# [8] = biological target: Peroxisome proliferator-activated receptor gamma (Homo sapiens) (UniProt P37231); experiment: qHTS assay to identify small molecule antagonists of the peroxisome proliferator-activated receptor gamma (PPARg) signaling pathway (AID 743191; calls by dose curve; also: series mostly up to about 63 µM; nearly all actives have a fitted effect of over 30% in size)
# Procedure, shortened: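 GeneBLAzer PPARg UAS-bla HEK293H cells carrying a UAS-driven beta-lactamase reporter were plated at 3000 cells/well, preincubated 5 h at 37C, then given compound for 17 h at 37C; LiveBLAzer B/G FRET substrate was read after 1 h at room temperature.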
# [9] = qHTS assay to identify small molecule that activate the aryl hydrocarbon receptor (AhR) signaling pathway - cell viability counter screen (AID 743086); also: nearly all actives have a fitted effect of over 45% in size; also: potency is read from the fitted curve at half-maximal effect
# Procedure, shortened: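 HepG2-AhR-luc (HG2L7.5c1) cells, 4000/well, were preincubated 5 h at 37C, exposed to compound in qHTS format for 24 hr at 37C, then given CellTiter-Fluor for 30 min; viability was read as fluorescence in the reporter wells.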
# Sequence of Aryl hydrocarbon receptor (Homo sapiens) (P35869 whole entry, looked up): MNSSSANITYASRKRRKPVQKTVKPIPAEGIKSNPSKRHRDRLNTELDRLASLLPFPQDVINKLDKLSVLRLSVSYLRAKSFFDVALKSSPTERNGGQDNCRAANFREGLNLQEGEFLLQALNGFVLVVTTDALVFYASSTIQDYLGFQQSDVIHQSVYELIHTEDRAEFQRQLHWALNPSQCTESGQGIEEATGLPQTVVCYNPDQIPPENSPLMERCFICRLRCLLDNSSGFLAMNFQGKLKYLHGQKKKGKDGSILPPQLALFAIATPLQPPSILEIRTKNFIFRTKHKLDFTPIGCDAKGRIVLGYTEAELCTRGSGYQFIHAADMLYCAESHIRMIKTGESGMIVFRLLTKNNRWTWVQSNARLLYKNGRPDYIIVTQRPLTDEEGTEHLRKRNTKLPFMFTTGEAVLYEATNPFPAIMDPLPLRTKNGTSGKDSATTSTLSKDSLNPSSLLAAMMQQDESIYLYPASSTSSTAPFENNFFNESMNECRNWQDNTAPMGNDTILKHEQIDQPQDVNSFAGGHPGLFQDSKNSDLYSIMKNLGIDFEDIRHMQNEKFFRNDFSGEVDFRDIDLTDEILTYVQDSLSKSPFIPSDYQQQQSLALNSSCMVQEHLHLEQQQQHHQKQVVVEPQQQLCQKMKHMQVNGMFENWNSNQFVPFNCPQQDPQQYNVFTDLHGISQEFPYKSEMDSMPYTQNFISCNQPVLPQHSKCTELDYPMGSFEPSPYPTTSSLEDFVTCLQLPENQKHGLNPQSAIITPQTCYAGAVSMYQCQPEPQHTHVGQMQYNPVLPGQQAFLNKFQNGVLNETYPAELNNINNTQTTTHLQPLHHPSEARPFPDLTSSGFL
# Sequence of Peroxisome proliferator-activated receptor gamma (Homo sapiens) (P37231 whole entry, looked up): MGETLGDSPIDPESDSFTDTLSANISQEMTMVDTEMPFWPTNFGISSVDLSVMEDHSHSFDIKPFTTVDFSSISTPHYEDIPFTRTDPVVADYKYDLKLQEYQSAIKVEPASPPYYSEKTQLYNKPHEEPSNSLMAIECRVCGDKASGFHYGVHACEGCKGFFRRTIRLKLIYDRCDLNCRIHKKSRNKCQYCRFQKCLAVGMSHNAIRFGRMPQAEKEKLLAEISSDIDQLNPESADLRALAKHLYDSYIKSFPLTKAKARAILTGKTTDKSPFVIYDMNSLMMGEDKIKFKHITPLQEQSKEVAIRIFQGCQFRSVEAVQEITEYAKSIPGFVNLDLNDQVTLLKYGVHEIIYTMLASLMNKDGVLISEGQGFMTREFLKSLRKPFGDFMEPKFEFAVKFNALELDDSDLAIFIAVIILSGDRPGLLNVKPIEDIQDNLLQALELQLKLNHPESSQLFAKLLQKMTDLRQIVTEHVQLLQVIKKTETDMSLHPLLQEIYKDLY
smiles,measurement,setting,value
COc1ccccc1NC(=O)c1cc2ccccc2cc1O,Potency,[1],3.06 µM (active)
same,Potency,[2],inactive
same,Potency,[3],17.4 µM (active)
same,Potency,[4],50.9 µM (active)
Cc1cc(O)c(C)c(C)c1O,Potency,[3],inactive
same,Potency,[5],23.7 µM (active)
same,Potency,[6],inactive
same,Potency,[7],inactive
same,Potency,[4],inactive
COC(=O)[C@H]1[C@H]2C[C@@H]3c4[nH]c5cc(OC)ccc5c4CCN3C[C@H]2C[C@@H](OC(=O)/C=C/c2ccc(O)c(OC)c2)[C@@H]1OC,Potency,[6],inactive
same,Potency,[7],inactive
CCCC(C(=O)OCCN(CC)CC)(c1ccccc1)c1ccccc1,Potency,[1],inactive
same,Potency,[2],inactive
same,Potency,[3],inactive
same,Potency,[6],inactive
same,Potency,[7],inactive
CN1CC(=O)N2[C@H](c3ccc4c(c3)OCO4)c3[nH]c4ccccc4c3C[C@@H]2C1=O,Potency,[2],inactive
same,Potency,[8],inactive
same,Potency,[3],inactive
same,Potency,[5],inactive
same,Potency,[6],inactive
same,Potency,[7],inactive
same,Potency,[4],inactive
CN(C(=O)CN(CCO)CC(=O)N(C)C(C)(C)Cc1ccccc1)C(C)(C)Cc1ccccc1,Potency,[9],inactive
same,Potency,[3],inactive
same,Potency,[5],inactive
same,Potency,[6],inactive
same,Potency,[7],inactive
O=C1Cc2cc(Cl)ccc2N1,Potency,[3],inactive
same,Potency,[5],21.1 µM (active)
same,Potency,[6],inactive
same,Potency,[7],inactive
same,Potency,[4],inactive
Cc1ccc2c(Br)cc(Br)c(O)c2n1,Potency,[1],13.3 µM (active)
same,Potency,[3],23.7 µM (active)
same,Potency,[6],inactive
same,Potency,[7],inactive
C[C@@H](O[C@H]1OCCN(Cc2n[nH]c(=O)[nH]2)[C@H]1c1ccc(F)cc1)c1cc(C(F)(F)F)cc(C(F)(F)F)c1,Potency,[1],inactive
same,Potency,[2],inactive
same,Potency,[7],29.8 µM (active)
CC(C)C[C@H](NC(=O)[C@H](CCc1ccccc1)NC(=O)CN1CCOCC1)C(=O)N[C@@H](Cc1ccccc1)C(=O)N[C@@H](CC(C)C)C(=O)[C@@]1(C)CO1,Potency,[1],inactive
same,Potency,[9],0.0473 µM (active)
same,Potency,[5],0.0668 µM (active)
same,Potency,[6],3.76 µM (active)
same,Potency,[7],inactive
NNC(=O)CP(=O)(c1ccccc1)c1ccccc1,Potency,[9],inactive
same,Potency,[3],inactive
same,Potency,[5],inactive
same,Potency,[6],inactive
same,Potency,[7],inactive
same,Potency,[4],inactive
COC(=O)c1nc(Cl)c(Cl)nc1N,Potency,[3],26.6 µM (active)
same,Potency,[6],23.7 µM (active)
same,Potency,[7],5.31 µM (active)
C[C@H]1C[C@H](O)c2ccsc2S1(=O)=O,Potency,[3],inactive
same,Potency,[5],inactive
same,Potency,[6],inactive
same,Potency,[7],inactive
same,Potency,[4],inactive
CC(C)=CCC/C(C)=C/CC/C(C)=C/C(=O)OCC(=O)[C@@]1(O)CC[C@H]2[C@@H]3CCC4=CC(=O)C=C[C@]4(C)[C@H]3[C@@H](O)C[C@@]21C,Potency,[7],inactive
CCC1NC(=O)c2cc(S(N)(=O)=O)c(Cl)cc2N1 (centres undefined),Potency,[9],inactive
same,Potency,[2],inactive
same,Potency,[3],inactive
same,Potency,[5],inactive
same,Potency,[6],inactive
same,Potency,[4],inactive
CC(=O)c1cc2ccccc2s1,Potency,[5],inactive
same,Potency,[6],inactive
same,Potency,[7],inactive
same,Potency,[4],inactive
N#[N+]c1ccc2c(S(=O)(=O)[O-])cccc2c1O,Potency,[1],inactive
same,Potency,[2],inactive
same,Potency,[3],inactive
same,Potency,[5],inactive
same,Potency,[6],inactive
same,Potency,[7],inactive
same,Potency,[4],inactive
CC(C)(C)CC(=O)OCC(=O)[C@@]1(O)CC[C@H]2[C@@H]3CCC4=CC(=O)C=C[C@]4(C)[C@H]3[C@@H](O)C[C@@]21C,Potency,[3],inactive
same,Potency,[5],inactive
same,Potency,[6],inactive
same,Potency,[7],inactive
CCCC(=O)C(=O)O,Potency,[1],inactive
same,Potency,[3],inactive
same,Potency,[6],inactive
same,Potency,[7],inactive
same,Potency,[4],inactive
CS(=O)(=O)c1ccc(-c2cn3ccccc3n2)cc1,Potency,[3],inactive
same,Potency,[5],inactive
CCOC(=O)c1ccc(O)c(O)c1,Potency,[3],inactive
same,Potency,[5],inactive
same,Potency,[6],inactive
same,Potency,[7],inactive
same,Potency,[4],inactive
C[C@@]12CCC[C@H]1[C@@H]1CC[C@H]3C[C@@H](O)CC[C@]3(C)[C@H]1CC2,Potency,[3],inactive
same,Potency,[5],inactive
same,Potency,[6],inactive
same,Potency,[7],inactive
O=C1NCCN1CCO,Potency,[9],inactive
same,Potency,[2],inactive
same,Potency,[8],inactive
same,Potency,[3],inactive
same,Potency,[5],inactive
same,Potency,[6],inactive
same,Potency,[7],inactive
same,Potency,[4],inactive
COc1cc(Nc2c(C#N)cnc3cc(OCCCN4CCN(C)CC4)c(OC)cc23)c(Cl)cc1Cl,Potency,[1],inactive
same,Potency,[9],13.3 µM (active)
same,Potency,[3],21.1 µM (active)
same,Potency,[6],18.8 µM (active)
same,Potency,[7],inactive
c1ccc2c(c1)CCc1ccccc1N2,Potency,[9],inactive
same,Potency,[2],inactive
same,Potency,[3],inactive
same,Potency,[5],inactive
same,Potency,[6],inactive
same,Potency,[7],inactive
same,Potency,[4],inactive
COc1ccc(OC(=O)N(CC(=O)O)Cc2ccc(OCCc3nc(-c4ccccc4)oc3C)cc2)cc1,Potency,[3],inactive
same,Potency,[6],inactive
same,Potency,[7],inactive
same,Potency,[4],inactive
O=[N+]([O-])c1ccc(Nc2ccc(Nc3ccccc3)c(S(=O)(=O)O)c2)c([N+](=O)[O-])c1,Potency,[1],inactive
same,Potency,[2],inactive
same,Potency,[8],inactive
same,Potency,[3],inactive
same,Potency,[6],inactive
same,Potency,[7],inactive
same,Potency,[4],inactive
OCCN1CCN(CCCN2c3ccccc3Sc3ccc(Cl)cc32)CC1,Potency,[2],inactive
same,Potency,[6],29.8 µM (active)
same,Potency,[7],inactive
same,Potency,[4],inactive
Nc1nc2ccc([N+](=O)[O-])cc2s1,Potency,[1],32.5 µM (active)
same,Potency,[2],inactive
same,Potency,[5],9.69 µM (active)
same,Potency,[6],inactive
Cc1cc(O)ccc1O,Potency,[1],61.8 µM (active)
same,Potency,[9],inactive
same,Potency,[3],inactive
same,Potency,[6],inactive
same,Potency,[7],inactive
same,Potency,[4],inactive
CC(CC1c2ccccc2CCc2ccccc21)CN(C)C (centres undefined),Potency,[6],inactive
same,Potency,[7],inactive
Brc1cc(Br)c(Oc2cc(Br)c(Br)cc2Br)cc1Br,Potency,[3],inactive
same,Potency,[5],inactive
same,Potency,[6],inactive
same,Potency,[7],inactive
O=c1cc(-c2ccccc2)oc2cc(O)cc(O)c12,Potency,[1],12.2 µM (active)
same,Potency,[3],inactive
same,Potency,[6],inactive
CC[C@]1(O)C[C@H]2CN(CCc3c([nH]c4ccccc34)[C@@](C(=O)OC)(c3cc4c(cc3OC)N(C=O)[C@H]3[C@@](O)(C(=O)OC)[C@H](OC(C)=O)[C@]5(CC)C=CCN6CC[C@]43[C@@H]65)C2)C1,Potency,[1],inactive
same,Potency,[3],inactive
same,Potency,[7],inactive
same,Potency,[4],inactive
CCCCN(CCN(CCCC)C(=O)N1CCOCC1)C(=O)N1CCOCC1,Potency,[3],inactive
same,Potency,[5],inactive
same,Potency,[6],inactive
same,Potency,[7],inactive
CNC(=O)c1cnn(-c2nc(N)c3ncn([C@@H]4O[C@H](CO)[C@@H](O)[C@H]4O)c3n2)c1,Potency,[3],inactive
same,Potency,[5],inactive
same,Potency,[6],inactive
same,Potency,[7],inactive
same,Potency,[4],inactive
CN1C(=O)N(c2ccccc2Br)Cc2cnc(Nc3ccc4c(c3)OCC(CO)O4)nc21 (centres undefined),Potency,[3],49 µM (active)
same,Potency,[7],inactive
CC(=O)N/N=C/c1ccc([N+](=O)[O-])o1,Potency,[2],inactive
same,Potency,[3],inactive
same,Potency,[6],inactive
CCCCN(CCCC)C(C(N)=O)c1ccc(OC)cc1 (centres undefined),Potency,[3],inactive
same,Potency,[5],inactive
same,Potency,[6],inactive
same,Potency,[7],inactive
same,Potency,[4],inactive
